# Results as given in PubChem BioAssay (NCATS).
# Results filed as inconclusive are left out. Activity calls are given as the source filed them. Unless noted, calls follow the shape of the dose curve; as a rule, active = well fitted curve in the direction sought with a large enough effect; inconclusive = small, poorly fitted or top-dose-only effect, or another doubt; inactive = no such curve, though single readings can be large; an effect the other way counts as inactive or inconclusive.
# How the values were obtained:
# [1] = biological target: ATP-dependent 6-phosphofructokinase (Trypanosoma brucei brucei) (UniProt O15648); experiment: qHTS Assay to Find Inhibitors of T. brucei phosphofructokinase: hit validation (AID 492961);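 also: luminescence reports ADP formed as PFK phosphorylates fructose-6-phosphate with ATP; % is scaled to controls: 0 for no effect and ±100 for the full control effect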
# Chain of ATP-dependent 6-phosphofructokinase (Trypanosoma brucei brucei) (O15648 whole entry, looked up): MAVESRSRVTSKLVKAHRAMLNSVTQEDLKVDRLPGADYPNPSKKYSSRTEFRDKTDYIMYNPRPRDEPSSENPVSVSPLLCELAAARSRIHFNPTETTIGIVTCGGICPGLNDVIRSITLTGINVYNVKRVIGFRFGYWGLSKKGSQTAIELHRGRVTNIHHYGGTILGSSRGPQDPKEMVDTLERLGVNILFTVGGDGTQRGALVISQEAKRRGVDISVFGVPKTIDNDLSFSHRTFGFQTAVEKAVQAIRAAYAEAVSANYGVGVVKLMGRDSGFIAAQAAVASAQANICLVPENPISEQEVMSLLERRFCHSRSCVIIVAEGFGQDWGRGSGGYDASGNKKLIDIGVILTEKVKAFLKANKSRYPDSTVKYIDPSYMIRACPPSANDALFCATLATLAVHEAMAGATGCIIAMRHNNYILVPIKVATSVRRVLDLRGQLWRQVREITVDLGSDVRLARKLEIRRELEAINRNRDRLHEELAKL
# How it was run: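 Percent activity derived from corrected luminescence, normalized between 0x and 1x enzyme controls, then fitted to concentration-response curves. Conditions: 1.25 nM PFK, 0.1 mM ATP, 0.5 mM F6P, 45 min RT.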
# [2] = biological target: Ubiquitin carboxyl-terminal hydrolase 1 (Homo sapiens) (UniProt O94782); experiment: Inhibitors of USP1/UAF1: Pilot qHTS (AID 504865);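 also: rhodamine fluorescence freed from ubiquitin-rhodamine substrate followed over time; top concentration of the series differs between compounds; % is scaled to controls: 0 for no effect and ±100 for the full control effect; nearly all actives have a fitted effect of over 35% in size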
# Chain of Ubiquitin carboxyl-terminal hydrolase 1 (Homo sapiens) (O94782 whole entry, looked up): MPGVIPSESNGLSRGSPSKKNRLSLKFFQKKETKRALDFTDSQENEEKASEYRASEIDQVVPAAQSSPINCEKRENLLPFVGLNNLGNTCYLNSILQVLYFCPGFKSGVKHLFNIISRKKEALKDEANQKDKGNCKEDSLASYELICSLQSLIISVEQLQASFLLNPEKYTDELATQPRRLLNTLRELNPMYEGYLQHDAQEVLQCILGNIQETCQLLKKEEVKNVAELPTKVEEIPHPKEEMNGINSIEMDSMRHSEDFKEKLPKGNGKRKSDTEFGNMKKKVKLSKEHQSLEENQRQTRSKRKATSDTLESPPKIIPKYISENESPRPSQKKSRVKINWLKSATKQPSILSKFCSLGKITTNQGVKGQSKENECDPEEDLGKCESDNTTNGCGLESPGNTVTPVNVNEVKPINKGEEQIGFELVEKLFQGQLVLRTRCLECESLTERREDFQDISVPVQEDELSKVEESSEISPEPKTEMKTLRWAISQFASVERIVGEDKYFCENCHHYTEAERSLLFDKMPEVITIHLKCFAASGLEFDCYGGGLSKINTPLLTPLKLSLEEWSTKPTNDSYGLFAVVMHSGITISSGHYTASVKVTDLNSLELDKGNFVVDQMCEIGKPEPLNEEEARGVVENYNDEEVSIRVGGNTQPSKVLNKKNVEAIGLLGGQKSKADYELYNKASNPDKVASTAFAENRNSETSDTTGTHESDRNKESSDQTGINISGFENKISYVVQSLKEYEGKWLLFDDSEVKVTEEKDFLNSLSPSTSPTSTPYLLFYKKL
# How it was run: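 1nM USP1/UAF1 + cpd, 15 min RT; start w/ Ub-Rho 150nM final; kinetic FL 480/540 nm, 6 reads q60 s. Buffer 50mM HEPES pH 7.8, 0.5mM EDTA, 1mM TCEP, 0.01% Tween-20, 0.1 mg/ml BSA.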
# [3] = biological target: Luciferin 4-monooxygenase (Photinus pyralis) (UniProt P08659); experiment: Biochemical firefly luciferase enzyme assay for NPC (AID 624030);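 also: purified P. pyralis luciferase at 10 nM with luciferin and ATP substrate; 0% = DMSO and -100% = full luciferase inhibition by PTC124 control; nearly all actives have a fitted effect of over 70% in size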
# Chain of Luciferin 4-monooxygenase (Photinus pyralis) (P08659 whole entry, looked up): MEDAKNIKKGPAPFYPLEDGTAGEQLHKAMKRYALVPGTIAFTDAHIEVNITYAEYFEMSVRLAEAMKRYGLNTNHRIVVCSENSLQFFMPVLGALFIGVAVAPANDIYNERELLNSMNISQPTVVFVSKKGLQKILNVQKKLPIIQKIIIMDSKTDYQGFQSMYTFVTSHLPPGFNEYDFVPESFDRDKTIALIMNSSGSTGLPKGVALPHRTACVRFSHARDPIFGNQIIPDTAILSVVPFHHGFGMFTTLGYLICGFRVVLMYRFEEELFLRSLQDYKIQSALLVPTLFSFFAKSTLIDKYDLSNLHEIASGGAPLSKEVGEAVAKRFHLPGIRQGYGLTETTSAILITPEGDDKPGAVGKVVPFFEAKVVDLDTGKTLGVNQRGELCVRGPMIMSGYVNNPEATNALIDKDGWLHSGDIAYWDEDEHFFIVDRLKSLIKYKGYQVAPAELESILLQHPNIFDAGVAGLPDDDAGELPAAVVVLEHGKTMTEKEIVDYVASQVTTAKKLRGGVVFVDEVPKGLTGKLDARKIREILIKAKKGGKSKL
# How it was run: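 Counter-screen for direct inhibition of the luciferase enzyme by approved-drug library compounds, run at 10 nM enzyme in 50 mM Tris acetate (final). Luminescence was read within 5 min of enzyme-buffer addition and normalized to PTC124 versus DMSO (0%).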
# [4] = S16 Schwann cell viability assay (CellTiter-Glo assay) (AID 624031); also: potency is read from the fitted curve at half-maximal effect; nearly all actives have a fitted effect of over 70% in size
# How it was run: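 Counter-screen for cytotoxicity: parental S16 rat Schwann cells lacking the PMP22 reporters, treated 24 h with compound, viability from cellular ATP by CellTiter-Glo luminescence, normalized to DMSO (0%) and no-cell wells.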
# [5] = S16 Schwann cell PMP22 intronic element firefly luciferase assay (AID 624032); also: potency is read from the fitted curve at half-maximal effect; nearly all actives have a fitted effect of over 30% in size
# How it was run: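 Rat S16 Schwann cells stably carrying a PMP22 intronic element-driven Fluc reporter were seeded overnight, then exposed to compounds for 24 h at 37 °C. Luminescence was normalized to PTC124 (positive control) and DMSO (0% activity).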
# [6] = S16 Schwann cell PMP22 intronic element beta-lactamase assay (AID 624044; calls by dose curve; also: potency is read from the fitted curve at half-maximal effect; nearly all actives have a fitted effect of over 15% in size); conditions: S16 rat Schwann cells, PMP22 element beta-lactamase FRET, 24 h; ratio activity, negative = inhibition: at 38.3 µM (top of the series) unless noted
# How it was run: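 Rat S16 Schwann cells with beta-Lac driven by a PMP22 intronic element, compound-treated 24 h at 37 °C. LiveBLAzer FRET B/G read: 460 nm normalized to potassium clavulanate vs DMSO; 535 nm FRET as viability; concentration-effect curves classified.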
# [7] = Primary qHTS for Huh7 cytotoxicity: counterscreen for inhibitors of MERS-S pseudotyped particle cell entry (AID 1479147; calls by dose curve; also: % is scaled to controls: 0 for no effect and ±100 for the full control effect); conditions: outcome: dose series up to 57.1 µM unless noted
# [8] = Primary qHTS for inhibitors of MERS-S pseudo-typed particle cell entry (AID 1479149; calls by dose curve; also: % is scaled to controls: 0 for no effect and ±100 for the full control effect; nearly all actives have a fitted effect of over 60% in size); conditions: outcome: dose series up to 57.1 µM unless noted
# [9] = Primary qHTS for Vero E6 cytotoxicity: counterscreen for inhibitors of SARS-S pseudo-typed particle cell entry (AID 1479150; calls by dose curve); conditions: outcome: dose series up to 57.1 µM unless noted
# [10] = Cytotoxicity counterscreen for inhibitors of SARS-CoV-2 cell entry (AID 1645845; calls by dose curve; also: nearly all actives have a fitted effect of over 50% in size); conditions: outcome: dose series up to 57.1 µM unless noted
# How it was run: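 Expi293F/hACE2 cells seeded overnight; cpd pin-transferred in DMSO, 1 h preincubation, + media, 48 h 37 C 5% CO2; ATPLite 1step luminescence; normalized to cells and no cells.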
# [11] = Primary qHTS to identify inhibitors of SARS-CoV-2 cell entry (AID 1645846; calls by dose curve; also: nearly all actives have a fitted effect of over 45% in size); conditions: SARS-CoV-2 pseudovirus cell entry assay, luminescence; activity change, negative = inhibition: at 57.1 µM (top of the series) unless noted
# How it was run: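 HEK293-ACE2 (Expi293F, stable hACE2), 1500 cells/well, o/n 37C; cpd 23 nL pin, 1 h; MLV-PP w/ SARS-CoV-2-S (Wuhan-Hu-1, Δ19 C-term); 48 h 37C; Bright-Glo luminescence; normalized vs S-PP and bald PP.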
# [12] = biological target: Phospholipid hydroperoxide glutathione peroxidase GPX4 (Homo sapiens) (UniProt P36969); experiment: Primary qHTS Assay for Inhibitors of Recombinant Selenoprotein Glutathione Peroxidase 4 (GPX4) (AID 1845192); also: % is scaled to controls: 0 for no effect and ±100 for the full control effect; nearly all actives have a fitted effect of over 65% in size
# Chain of Phospholipid hydroperoxide glutathione peroxidase GPX4 (Homo sapiens) (P36969 whole entry, looked up): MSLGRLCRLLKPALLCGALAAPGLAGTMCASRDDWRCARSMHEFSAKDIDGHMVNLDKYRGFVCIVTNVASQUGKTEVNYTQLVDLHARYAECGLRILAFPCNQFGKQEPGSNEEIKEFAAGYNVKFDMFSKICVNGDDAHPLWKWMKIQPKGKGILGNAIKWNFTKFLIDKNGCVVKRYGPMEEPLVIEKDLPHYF
# How it was run: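 GR-coupled readout: 100 nM GR, 1 mM GSH, 0.5 mM NADPH; NADPH fluorescence (ex 340/em 450 nm) read at t=0 and after 15 min RT. GPX4 200 nM, preincubated 30 min with compound; substrate 0.5 mM CHP.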
# [13] = qHTS profiling for inhibitors of Plasmodium falciparum proliferation (AID 504749); also: potency is read from the fitted curve at half-maximal effect; nearly all actives have a fitted effect of over 60% in size; conditions: P. falciparum in erythrocytes, SYBR Green DNA, 72 h
# How it was run: (§1)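 Parasite proliferation within erythrocytes, 72 h exposure. Endpoint: SYBR Green I fluorescence after overnight lysis at room temperature. Controls: 0.29 uM artemisinin, DMSO.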
# 3D7 = experiment: as above; conditions: P. falciparum in erythrocytes, SYBR Green DNA, 72 h; series mostly up to 28.7 µM
# How it was run: as §1
# 7G8 = experiment: as above; conditions: P. falciparum in erythrocytes, SYBR Green DNA, 72 h; series mostly up to 12.8 µM
# How it was run: as §1
# AA1029 = experiment: as above; conditions: P. falciparum in erythrocytes, SYBR Green DNA, 72 h; series mostly up to 28.7 µM
# How it was run: as §1
# AS120 = experiment: as above; conditions: P. falciparum in erythrocytes, SYBR Green DNA, 72 h; series mostly up to 28.7 µM
# How it was run: as §1
# ATS189 = experiment: as above; conditions: P. falciparum in erythrocytes, SYBR Green DNA, 72 h; series mostly up to 28.7 µM
# How it was run: as §1
# ATS95 = experiment: as above; conditions: P. falciparum in erythrocytes, SYBR Green DNA, 72 h; series mostly up to 28.7 µM
# How it was run: as §1
# C2A = experiment: as above; conditions: P. falciparum in erythrocytes, SYBR Green DNA, 72 h; series mostly up to 28.7 µM
# How it was run: as §1
# CP185 = experiment: as above; conditions: P. falciparum in erythrocytes, SYBR Green DNA, 72 h; series mostly up to 28.7 µM
# How it was run: as §1
# CP191 = experiment: as above; conditions: P. falciparum in erythrocytes, SYBR Green DNA, 72 h; series mostly up to 28.7 µM
# How it was run: as §1
# CP192 = experiment: as above; conditions: P. falciparum in erythrocytes, SYBR Green DNA, 72 h; series mostly up to 28.7 µM
# How it was run: as §1
# CP194 = experiment: as above; conditions: P. falciparum in erythrocytes, SYBR Green DNA, 72 h; series mostly up to 28.7 µM
# How it was run: as §1
# CP201 = experiment: as above; conditions: P. falciparum in erythrocytes, SYBR Green DNA, 72 h; series mostly up to 28.7 µM
# How it was run: as §1
# CP203 = experiment: as above; conditions: P. falciparum in erythrocytes, SYBR Green DNA, 72 h; series mostly up to 28.7 µM
# How it was run: as §1
# CP211 = experiment: as above; conditions: P. falciparum in erythrocytes, SYBR Green DNA, 72 h; series mostly up to 28.7 µM
# How it was run: as §1
# CP215 = experiment: as above; conditions: P. falciparum in erythrocytes, SYBR Green DNA, 72 h; series mostly up to 28.7 µM
# How it was run: as §1
# CP217 = experiment: as above; conditions: P. falciparum in erythrocytes, SYBR Green DNA, 72 h; series mostly up to 28.7 µM
# How it was run: as §1
# CP237 = experiment: as above; conditions: P. falciparum in erythrocytes, SYBR Green DNA, 72 h; series mostly up to 28.7 µM
# How it was run: as §1
# CP238 = experiment: as above; conditions: P. falciparum in erythrocytes, SYBR Green DNA, 72 h; series mostly up to 28.7 µM
# How it was run: as §1
# CP247 = experiment: as above; conditions: P. falciparum in erythrocytes, SYBR Green DNA, 72 h; series mostly up to 28.7 µM
# How it was run: as §1
# CP250 = experiment: as above; conditions: P. falciparum in erythrocytes, SYBR Green DNA, 72 h; series mostly up to 12.8 µM
# How it was run: as §1
compound,measurement,setting,value
CO[C@@H](COC(N)=O)C1=C(N2CC2)C(=O)C(C)=C(N2CC2)C1=O,Potency,[1],inactive
same,Potency,[2],inactive
same,Potency,[3],inactive
same,Potency,[4],32.2 µM (active)
same,Potency,[5],36.1 µM (active)
same,Potency,[6],354 nM (active)
same,Potency,[7],inactive
same,Potency,[8],inactive
same,Potency,[9],inactive
same,Potency,[10],inactive
same,"activity change, negative = inhibition",[11],-18.1%
same,Potency,[12],inactive
same,Potency,[13]; parasite line A,891 nM (active)
same,Potency,[13]; parasite line B,1410 nM (active)
same,Potency,3D7,1.26 µM (active)
same,Potency,7G8,1.26 µM (active)
same,Potency,AA1029,1.41 µM (active)
same,Potency,AS120,891 nM (active)
same,Potency,ATS189,2.82 µM (active)
same,Potency,ATS95,1.41 µM (active)
same,Potency,C2A,794 nM (active)
same,Potency,CP185,794 nM (active)
same,Potency,CP191,708 nM (active)
same,Potency,CP192,1.69 µM (active)
same,Potency,CP194,1.69 µM (active)
same,Potency,CP201,3.38 µM (active)
same,Potency,CP203,1.51 µM (active)
same,Potency,CP211,675 nM (active)
same,Potency,CP215,1.9 µM (active)
same,Potency,CP217,3.16 µM (active)
same,Potency,CP237,1.26 µM (active)
same,Potency,CP238,1.41 µM (active)
same,Potency,CP247,708 nM (active)
same,Potency,CP250,1.41 µM (active)
